Test [1] can be described thus: qHTS profiling for inhibitors of Plasmodium falciparum (3D7) proliferation (AID 743322).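 Further: infected erythrocytes exposed to compound for 72 h before lysis; 100% = DMSO vehicle wells and 0% = 0.29 µM artemisinin.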 As to conditions: P. falciparum 3D7 proliferation; at 28.7 µM (top of the series). The procedure, abridged:
(§1)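 Parasite DNA was quantified by SYBR Green I fluorescence (ex 485, em 535 nm) after overnight lysis in saponin/Triton buffer at room temperature. Cultures at 0.3% parasitemia and 2.5% hematocrit were first exposed to compound for 72 h at 37 C; signals were normalised to artemisinin (0.29 uM) and vehicle wells.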
A general note: In qHTS, concentration-response curves come from the screen itself.

Test [2] in a line: qHTS profiling for inhibitors of Plasmodium falciparum (DD2) proliferation (AID 743323). As to conditions: lower = more inhibition; at 28.7 µM (top of the series). The gist of the method:
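Parasite DNA quantified by SYBR Green fluorescence (ex 485, em 535 nm) after saponin/Triton lysis and overnight dark incubation. Cultures: 0.3% parasitemia, 2.5% hematocrit, 72 h, 37 C; data scaled between DMSO and 0.29 uM artemisinin.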

The nature of test [3]: qHTS profiling for inhibitors of Plasmodium falciparum (HB3) proliferation (AID 743324; active means well fitted curve in the direction sought with a large enough effect; an effect the other way counts as inactive or inconclusive;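 further: 100% = DMSO vehicle wells and 0% = artemisinin-treated control wells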). Conditions: Plasmodium falciparum HB3 blood-stage proliferation; at 28.7 µM (top of the series). The procedure, abridged: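 SYBR Green fluorescence (485 ex/535 em) of lysed cultures, incubated overnight at room temperature in the dark, quantifies parasite DNA. Infected erythrocytes at 0.3% parasitemia and 2.5% hematocrit were exposed 72 h; values normalized to DMSO and 0.29 uM artemisinin controls.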

Test [4] is described as follows: qHTS profiling of the MIPE4 collection as inhibitors of Plasmodium falciparum (3D7) proliferation (AID 743344).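 Further: scaled between DMSO vehicle wells and 0.29 µM artemisinin as full inhibition.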 As to conditions: P. falciparum 3D7 in erythrocytes, SYBR Green DNA fluorescence, 72 h; at 28.5 µM (top of the series) unless noted. The gist of the method: as §1
The nature of test [5]: qHTS profiling of the MIPE4 collection as inhibitors of Plasmodium falciparum (DD2) proliferation (AID 743345). Conditions: P. falciparum Dd2 in erythrocytes, SYBR Green DNA, 72 h; at 28.5 µM (top of the series) unless noted. The gist of the method:
as §1

The nature of test [6]: qHTS profiling of the MIPE4 collection as inhibitors of Plasmodium falciparum (HB3) proliferation (AID 743347).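 Further: plate controls were DMSO vehicle wells for no effect and artemisinin wells for full effect.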 As to conditions: P. falciparum HB3 in erythrocytes, SYBR Green DNA, 72 h; at 28.5 µM (top of the series) unless noted. The procedure, abridged: as §1
The nature of test [7]: High-throughput drug toxicity screening in the BPDCN cell line Cal-1 (AID 1224825). Conditions: Cal-1 BPDCN cell viability, qHTS; at 45.8 µM (top of the series) unless noted. The gist of the method: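 CellTiter-Glo luminescence after 48 h compound exposure; percent activity scaled with DMSO as 100% and bortezomib (9.2 uM final) as 0%. Cal-1 cells seeded at 500/well in RPMI, 10% FBS, no phenol red.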

The nature of test [8]: qHTS assay for measurement of the activity of small molecule inhibitors on Zika virus induced Caspase-3 activity in human iPSC derived neural progenitor cells (hNPCs) (AID 1224857; active means well fitted curve in the direction sought with a large enough effect; an effect the other way counts as inactive or inconclusive; further: % of control where 0% means no effect; nearly all actives have a fitted effect of over 65% in size). The gist of the method:
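Pretreat hNPCs with compound 1 h; infect ZIKV 2 FFU/cell; 6 h 37 C, 5% CO2; Caspase-Glo 3/7, 30 min RT; luminescence; normalize to no-virus and virus-only wells.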

Test [9] can be described thus: qHTS assay for measurement of the activity of small molecule inhibitors on Zika virus induced Caspase-3 activity in human astrocytoma cells (AID 1224859; active means well fitted curve in the direction sought with a large enough effect; an effect the other way counts as inactive or inconclusive;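 further: plate controls were ZIKV-infected untreated cells for no effect and uninfected cells for full effect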). The gist of the method: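 Human SNB-19 astrocytoma cells in RPMI 1640 with 10% FBS receive compound one hour ahead of Zika virus at 2 FFU/cell. After 6 h infection, caspase-3/7 activity is detected by Caspase-Glo luminescence.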

Test [10] in a line: qHTS profiling of the MIPE4 collection as inhibitors of Plasmodium falciparum (DD2) proliferation (Rep 2) (AID 743346). As to conditions: P. falciparum Dd2 in erythrocytes, SYBR Green DNA, 72 h; at 28.5 µM (top of the series) unless noted. The gist of the method: as §1
Test [11] is described as follows: qHTS Assay for Identifying Gametocytocidal Compounds (AID 743244; active means well fitted curve in the direction sought with a large enough effect; an effect the other way counts as inactive or inconclusive; further: potency means the concentration at half of the fitted maximal effect;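 on max response: on the % scale 0 is the no-effect control and ±100 the full control effect; actives lower the fluorescent signal which means gametocytes are killed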). As to conditions: P. falciparum 3D7 stage III-V gametocytes, alamarBlue, 72 h; max response: stronger effect = lower value. The procedure, abridged:
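Compounds are pinned into medium, gametocytes (stage III–V, 3D7, 20,000 cells/well) added, and plates held 72 h at 37 °C in 5% CO2. AlamarBlue follows for 24 h before fluorescence reading.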

Each structure is given as a SMILES string. Results filed as inconclusive are left out. Activity calls are given as the source filed them. Unless noted, how the calls were made is not given here.

`Nc1ccc(C(=O)c2cc3c(ccc4ccccc43)[nH]2)cc1`: the remaining parasite growth % (stronger effect = lower value) in test [1] came to 114%. This molecule also yielded an activity, percent of control in test [2] of 98.8%. Further, the remaining proliferation (% of control), lower = more inhibition in [3] worked out at 99.1%. In test [4], this molecule gave a parasite growth, % of DMSO control of 292%. This molecule displayed a parasite growth remaining, % of DMSO control (lower = more inhibition) in test [5] of 83.6%. Also, the growth, % of control in test [6] amounted to 409%. Further, in [7], the viability (% of control) stood at 8.09%. The Potency entry in [8] and in test [9] was “inactive” throughout.
As for `CC(C)c1ccccc1Cc1cc(C(=O)Nc2ccc(S(=O)(=O)c3ccccc3C(C)(C)C)cc2)c(O)c(O)c1O`, the remaining parasite growth % (stronger effect = lower value) in [1] was found to be 0.404%. Moreover, in test [3], the remaining proliferation (% of control), lower = more inhibition is -0.184%. Moreover, the parasite growth, % of DMSO control in [4] was determined as 5.18%. The molecule also returned a parasite growth remaining, % of DMSO control (lower = more inhibition) in [5] of 6.18%. The molecule further registered a parasite growth, % of control (lower = inhibition) in [10] of 11.2%. In addition, in test [6], the growth, % of control turned out to be 7.71%. The viability (% of control) in test [7] amounted to 14.8%. Also, the Potency entry in test [8] and in [9] was “inactive” in each case.
In the case of `CC(C)C[C@H](NC(=O)CNC(=O)c1cc(Cl)ccc1Cl)B(O)O`, the Potency in test [11] is 18.7 µM (active). Also, the remaining parasite growth % (stronger effect = lower value) in [1] is -0.752%. Also, the remaining proliferation (% of control), lower = more inhibition in [3] is -0.908%. In addition, the parasite growth, % of DMSO control in test [4] worked out at 5.16%. Besides, the parasite growth remaining, % of DMSO control (lower = more inhibition) in test [5] was determined as 7.7%. In test [6], this molecule returned a growth, % of control of 3.75%. The viability (% of control) in test [7] was 4.79%. Moreover, the Potency entry in test [8] and in test [9] was “inactive” in each case.
As to `COC(=O)Nc1nc2ccc(C(=O)c3ccc(F)cc3)cc2[nH]1`, the parasite growth, % of DMSO control in test [4] is 66.2%. In [5], this molecule registered a parasite growth remaining, % of DMSO control (lower = more inhibition) of 96.2%. Also, the parasite growth, % of control (lower = inhibition) in test [10] was 69.2%. This molecule also came in with a growth, % of control in [6] of 61.7%. Further, the viability (% of control) in test [7] was 25%. In addition, the Potency result in test [8] and in test [9] was “inactive” throughout.
With `CC(C)(C)c1cc(C(C)(C)C)c(NC(=O)c2c[nH]c3ccccc3c2=O)cc1O`, in [11], the max response is 7.52% (inactive). Further, in test [1], the remaining parasite growth % (stronger effect = lower value) worked out at 33.5%. Further, the remaining proliferation (% of control), lower = more inhibition in test [3] came to 18.9%. The same molecule displayed a parasite growth, % of DMSO control in [4] of 106%. The molecule further yielded a parasite growth remaining, % of DMSO control (lower = more inhibition) in test [5] of 95.2%. For the same molecule, the parasite growth, % of control (lower = inhibition) in [10] turned out to be 88.9%. This molecule registered a growth, % of control in [6] of 57.9%. Moreover, the viability (% of control) in [7] worked out at 102%. The Potency entry in test [8] and in test [9] was “inactive” each time.
`CC(NCc1ccc2c(c1)nc(NC(=O)c1ccc(-c3cn[nH]c3)s1)n2CC(C)(C)O)C(C)(C)C` (stereo not given): the Potency in [11] is 9.35 µM (active). In addition, the remaining parasite growth % (stronger effect = lower value) in test [1] was -1.9%. Further, the remaining proliferation (% of control), lower = more inhibition in [3] was -1%. The same molecule returned a parasite growth, % of DMSO control in test [4] of 5.17%. This molecule also returned a parasite growth remaining, % of DMSO control (lower = more inhibition) in [5] of 7.07%. In addition, the growth, % of control in test [6] stood at 3.84%. Further, the viability (% of control) in test [7] was found to be 2.63%. Also, the Potency result in [8] is “inactive”.
With `COc1cc(C)c(Sc2cnc(NC(=O)c3ccc(CNC(C)C(C)C)cc3)s2)cc1C(=O)N1CCN(C(C)=O)CC1` (stereo not given), in [4], the parasite growth, % of DMSO control was 16.2%. For the same molecule, the parasite growth remaining, % of DMSO control (lower = more inhibition) in test [5] came to 16%. Besides, in test [10], the parasite growth, % of control (lower = inhibition) is 18.9%. This molecule also came in with a growth, % of control in [6] of 4.37%. Besides, the viability (% of control) in test [7] is 6.82%. Further, in [8], the Potency result was “inactive”.
With `COc1cc2nccc(Oc3ccc(NC(=O)C4(C(=O)Nc5ccc(F)cc5)CC4)cc3)c2cc1OC`, in test [11], the max response was 4.76% (inactive). Moreover, the remaining parasite growth % (stronger effect = lower value) in [1] is 3.02%. In [2], this molecule had an activity, percent of control of 14.8%. In [4], this molecule came in with a parasite growth, % of DMSO control of 3.93%. This molecule also yielded a parasite growth remaining, % of DMSO control (lower = more inhibition) in test [5] of 10.7%. In test [10], the parasite growth, % of control (lower = inhibition) turned out to be 7.46%. In test [6], the growth, % of control turned out to be 2.54%. In addition, in test [7], the viability (% of control) is 5.29%. Besides, the Potency result in [8] and in test [9] was “inactive” in each case.
For `C[C@]1(CO)CN(c2cc(C(=O)Nc3ccc4c(c3)-c3c(c(C(N)=O)nn3-c3ccc(F)cc3)CC4)c(Cl)cn2)C[C@@]1(C)CO`, in test [11], the max response is -20.6% (inactive). Besides, the remaining parasite growth % (stronger effect = lower value) in test [1] turned out to be 50.5%. Also, in [3], the remaining proliferation (% of control), lower = more inhibition was determined as 6.49%. The same molecule yielded a parasite growth, % of DMSO control in test [4] of 11.4%. In test [5], the parasite growth remaining, % of DMSO control (lower = more inhibition) was 17.1%. This molecule also showed a parasite growth, % of control (lower = inhibition) in test [10] of 38.3%. The same molecule had a growth, % of control in test [6] of 9.48%. In addition, the viability (% of control) in test [7] is 6.89%. For the same molecule, the Potency entry in [8] and in test [9] was “inactive” throughout.
The molecule `CCCn1c(=O)c2[nH]c(-c3cnn(Cc4cccc(C(F)(F)F)c4)c3)nc2n(CC)c1=O` came in with a parasite growth, % of DMSO control in test [4] of 62.2%. Also, the parasite growth remaining, % of DMSO control (lower = more inhibition) in test [5] worked out at 73.8%. In test [10], this molecule had a parasite growth, % of control (lower = inhibition) of 43.2%. Also, the growth, % of control in test [6] came to 51.8%. Moreover, in [7], the viability (% of control) worked out at 107%. Also, the Potency result in [8] and in [9] was “inactive” each time.

The values are drawn from PubChem BioAssay (NCATS).
